# Measured values reported in PubChem BioAssay (NCI).
# This is part of a sample that, as a whole, favours compounds with a hit. Of some 79,000 tested, about 15% had one in any assay. A number with no mark means an inactive call. The source made the active and inactive calls. Rule as the data show it: active = growth inhibition above about 70%; inactive = the rest. Where a SMILES comes first, the peptide text is derived from it. Bridges are numbered along the chain shown (N, C = ends). [ ]: non-standard residue; d: D form. The star is where a group is joined. ξ: configuration not given here. PhAc = O=C(Cc1ccccc1)*; ξP = O=C(O)C1CCCN1
# Test: NCI Yeast Anticancer Drug Screen. Data for the mlh1 rad18 strain (AID 175)
# Conditions: S. cerevisiae mlh1 rad18 strain growth inhibition; at 50.0 µM; stronger effect = higher value
# How it was run: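 Growth inhibition of the yeast strain was measured after compound exposure and expressed relative to vehicle-treated controls. The strain carries defined defects in DNA damage repair.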
row,Structure (SMILES),growth inhibition
1,CCOC(=O)CC(=O)C(=O)NNC1=NCCN1,15.2%
2,NCCc1c(-c2cccnc2)[nH]c2ccccc12,1.1%
3,CCCCCCCCCCCCCCCCOc1ccc(-c2cc(=O)n(C)n2C)cc1,-4.05%
4,COc1ccc(N2C(=O)/C(=C/c3ccc(N(CCC#N)CCC#N)cc3C)N=C2c2cc([N+](=O)[O-])ccc2Cl)cc1,1.85%
5,CSCNC(=S)Nc1ccc(Cl)c(Cl)c1,61.3%
6,COc1cc(C(=O)CC(=O)Cc2ccc3ccccc3n2)cc(OC)c1OC,38.2%
7,C[N+](C)(C)CC(=O)N/N=C(\C(=O)NC1=C(Cl)C(=O)c2ccccc2C1=O)C(C#N)c1csc(-c2ccc([N+](=O)[O-])cc2)n1 (stereo not given),19.9%
8,O=[N+]([O-])c1cccc(-c2csc(NNC3=NC/C(=C/c4ccc5c(c4)OCO5)S3)n2)c1,22.1%
9,O=C(Cc1ccccc1)N[C@@H]1COC(=O)C2CCCN2C(=O)[C@@H]2CCCN2C1=O (stereo not given in full) (PhAc-[dS]-Pro-[ξP]; ester 1-C),0.65%
10,COc1ccc(C(=O)C(O)c2ccc(OC)cc2)cc1 (stereo not given),26.1%
11,Cc1ncc([N+](=O)[O-])n1CCNC(=O)CCCCCn1ccnc1[N+](=O)[O-],-35.2%
12,OC1c2ccccc2-c2ccc(NCc3ccc4c(c3)OCO4)cc21 (stereo not given),19.4%
13,Cc1cccc(/C=C/c2csnn2)n1,-15.2%
14,O=[N+]([O-])c1ccc(N/N=C/C2CCCCCC2)c([N+](=O)[O-])c1,4%
15,BrC1(Br)C2CC/C=C/CCCCC21 (stereo not given),-27.1%
16,C1=C(c2ccccc2)OC(c2ccccc2)=C(c2ccccc2)[P+]1(c1ccccc1)c1ccccc1,99.5% (active)
17,COc1ccc2nc3cccc([N+](=O)[O-])c3c(NCCC(=O)O)c2c1,25.8%
18,O=C1CCN(C(=O)C2=CC(=O)OC2)C1,-2.2%
19,COC(=O)c1ccccc1NC(=O)Nc1ccccc1,8.35%
20,CC1(C)Cc2ccccc2C(C)(Cl)C(=O)N1 (stereo not given),17.8%
21,COc1cc(C)n2nnnc2n1,-9.4%
22,CC1=C(C(=O)OCCc2ccc([N+](=O)[O-])cc2)C(c2cccc([N+](=O)[O-])c2)C(C(=O)OC(C)C)=C(C)N1 (stereo not given),-30.9%
23,COc1ccc2oc3c(ccc[n+]3C)c(=O)c2c1,-16.9%
24,C=C(CBr)CCCOCc1ccccc1,-7.55%
25,CCc1cn(C2CC(CO)C(CO)S2)c(=O)[nH]c1=O (stereo not given),-6.7%
